Laboratory results reported in PubChem BioAssay AID2110 (National Center for Advancing Translational Sciences (NCATS), 2009).
Results filed as inconclusive are left out. Activity calls are given as the source filed them. The call rests on the fitted dose curve; in most records, active means well fitted curve in either direction with a large enough effect; inconclusive means small, poorly fitted or top-dose-only effect; inactive means no such curve, though single readings can be large or run the other way.

target: Lysosomal alpha-glucosidase (Homo sapiens) (UniProt P10253); experiment: Confirmation of Inhibitors and Activators of Purified Human alpha-Glucosidase Using an Alternate Red Fluorescent Susbtrate; settings: purified enzyme, red fluorogenic substrate; series mostly up to 63.4 µM; activity change, negative = inhibition: at the top concentration
How it was run: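 Concentration series tested against 4 nM purified human enzyme, pH 5.0 citrate buffer with Tween-20; 400 uM resorufin glycoside substrate, 20 min room temperature, NaOH/glycine stop. Fluorescence normalized to no-enzyme and full-activity controls; Hill-equation AC50.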

Activity change, negative = inhibition, inactive:
CC(=O)c1ccc(N2CCN(C(=O)c3ccc4c(c3)CC(=O)N4)CC2)cc1 -10.5%
c1csc(-c2nc(NCC3CCCO3)c3ccccc3n2)c1 (stereo not given) -0.393% [at 32.7 µM]
COc1ccc(CCn2c(=S)[nH]c(=O)c3c(C)cc(C)nc32)cc1OC 7.14%
CC(=O)c1ccc(N2CCN(S(=O)(=O)c3ccc(N4CCCC4=O)cc3)CC2)cc1 -2.38%
COc1ccc(CCc2c[nH]c(=O)c3cncnc23)cc1OC 2.32%
CC(=O)c1ccc(N2CCN(C(=O)c3ccc4c(c3)CCC(=O)N4)CC2)cc1 -4.65%
CC(=O)c1ccc(N2CCN(S(=O)(=O)c3ccc4c(c3)oc(=O)n4C)CC2)cc1 -15.5%
Cc1ccc(S(=O)(=O)N2CCN(C(=O)N(c3ccccc3)c3ccccc3)CC2)cc1 -78.6% [at 130 µM]
O=C1Cc2cc(S(=O)(=O)N3CCNCC3)ccc2N1 -15.6%
COc1cc(NS(C)(=O)=O)ccc1Nc1c2ccccc2nc2ccccc12 14.2%

Potency, active:
O=C1Cc2cc(S(=O)(=O)N3CCN(c4ccc(CO)cc4)CC3)ccc2N1 13000 nM [inhibitor]
CCCN1CNc2c(c(=O)[nH]c(=S)n2CCc2c(C)cccc2C)C1 3160 nM
CCCN1CNc2c(c(=O)[nH]c(=S)n2CCc2cccc(OC)c2)C1 2510 nM
CCCN1CNc2c(c(=O)[nH]c(=S)n2CCc2ccc(OC)c(OC)c2)C1 2000 nM
CCCN1CNc2c(c(=O)[nH]c(=S)n2CCc2ccccc2Cl)C1 2510 nM
CCCN1CNc2c(c(=O)[nH]c(=S)n2CCc2ccc(C)cc2C)C1 2820 nM
CCCN1CNc2c(c(=O)[nH]c(=S)n2CCc2ccc(OC)cc2OC)C1 2510 nM
CCCN1CNc2c(c(=O)[nH]c(=S)n2CCc2ccc(Cl)cc2)C1 11200 nM
CCCN1CNc2c(c(=O)[nH]c(=S)n2CCc2cccc(OC)c2OC)C1 10000 nM
CCCN1CNc2c(c(=O)[nH]c(=O)n2CCc2ccc(OC)c(OC)c2)C1 14100 nM
CCCN1CNc2c(c(=O)[nH]c(=S)n2CCc2cccc(Cl)c2Cl)C1 158 nM
CCCN1CNc2c(c(=O)[nH]c(=S)n2CCc2ccc3c(c2)OCCO3)C1 1120 nM
CCCN1CNc2c(c(=O)[nH]c(=S)n2CCc2cc(OC)cc(OC)c2)C1 708 nM
CCCN1CNc2c(c(=O)[nH]c(=S)n2CCc2ccccc2OC)C1 11200 nM
COc1ccc(CCn2c3c(c(=O)[nH]c2=S)CN(C)CN3)cc1OC 7940 nM
